ST2 IL33 inh: IL1RL1 inhibition; AlphaLISA ST2-Fc/biotin-IL-33 interaction, 1 h; inhibition, % for hits at 17 µM; 78,000 tested, 2.3% active; in the data active means inhibition above about 30%
Target sequence (Q01638 whole entry, looked up): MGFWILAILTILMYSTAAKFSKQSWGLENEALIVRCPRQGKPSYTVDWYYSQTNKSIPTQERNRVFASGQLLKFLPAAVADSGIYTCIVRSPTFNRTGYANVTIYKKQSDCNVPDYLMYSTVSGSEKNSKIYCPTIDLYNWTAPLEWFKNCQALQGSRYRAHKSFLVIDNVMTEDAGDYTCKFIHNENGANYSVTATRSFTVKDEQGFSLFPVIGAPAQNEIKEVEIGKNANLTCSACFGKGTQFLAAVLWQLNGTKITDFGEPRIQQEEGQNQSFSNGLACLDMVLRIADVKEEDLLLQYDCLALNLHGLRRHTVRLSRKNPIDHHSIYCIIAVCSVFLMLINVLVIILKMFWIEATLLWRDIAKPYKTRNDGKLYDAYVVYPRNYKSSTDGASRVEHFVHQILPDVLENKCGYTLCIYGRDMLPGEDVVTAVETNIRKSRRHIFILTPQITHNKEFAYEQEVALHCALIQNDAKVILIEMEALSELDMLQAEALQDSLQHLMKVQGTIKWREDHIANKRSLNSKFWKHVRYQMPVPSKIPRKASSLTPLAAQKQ
Starred values were filed as active, the others as inactive; i = inactive; ! = repeats disagree. This excerpt belongs to a sample that is enriched for hits.

SMILES | ST2 IL33 inh
CCOC(=O)c1c(NC(=O)c2ccc(Cl)s2)sc2c1CCN(C)C2 | i
O=c1/c(=C/c2ccncc2)sc2n1CN(c1ccc3c(c1)OCO3)CN=2 | i
Cc1nc(-c2ccc([N+](=O)[O-])cc2)cs1 | i
Nc1cccc2c1C(=O)N(c1ccc(O)cc1)C2=O | i
Cc1cccc(N=C2NC(=O)/C(=C\c3ccco3)S2)c1 | 31.0%*
COc1ccc(NC(=O)NC2CCCN(C3CCCCCC3)C2)cc1OC (stereo not drawn) | i
CCN1C(=O)C2(C(C#N)=C(N)Oc3n[nH]c(-c4ccccc4)c32)c2ccccc21 (stereo not drawn) | i
Cc1csc(SCC(=O)N2CCCC(c3nc(SCC4CCCO4)ncc3C)C2)n1 (stereo not drawn) | i
COCCCn1c(=N)c(C(=O)NC2CCCC2)cc2c(=O)n3cccc(C)c3nc21 | i
Cc1ccc(C(=O)Nc2ccc(S(=O)(=O)Nc3ncccn3)cc2)o1 | i
CCN(CC)c1ccc(N=Cc2ccc(N(CC)CC)cc2O)cc1 | 60.0%*
NS(=O)(=O)c1ccc([N+](=O)[O-])cc1 | i
CCC1CN(Cc2cncn2CC(C)C)CCC(=O)N1Cc1ccccc1 (stereo not drawn) | i
O=C(Nc1ccc([N+](=O)[O-])cc1Cl)c1cc(I)ccc1Cl | 31.0%*
COc1ccc(C2CC(c3ccc(Br)cc3)=NN2S(=O)(=O)c2ccccc2)cc1 (stereo not drawn) | 34.0%*
Cc1nc2ccccc2c2c1C(=O)N(Cc1cccnc1)C2=O | i
O=C(NC1CCCN(Cc2ccccc2F)C1)C1=CCCC1 (stereo not drawn) | i
O=C(CN1C(=O)/C(=C\c2cccc(Cl)c2)Sc2ccccc21)NCCN1CCOCC1 | 36.0%*
CCOc1cc2c(cc1OCC)C(c1ccc(Br)cc1)OC(=O)C2 (stereo not drawn) | i
C=CCOc1ccc(/C=C2/SC(=Nc3ccccc3)NC2=O)cc1OCC | 37.0%*
CN1CCc2[nH]c3c(Cl)cccc3c2C1 | i
CSc1nc2nc3c(cc2c(=O)n1-c1ccccc1C)COC(C)(C)C3 | i
COc1cccc(C=Nc2ccc(S(=O)(=O)Nc3cc(C)on3)cc2)c1O | i
COC(=O)C1C(=O)C2=C(CC1C)NC(C)=C(C(=O)OC1CCCCC1)C2c1ccc(C)cc1 (stereo not drawn) | i
CCOc1ccc(/C=C2\N=C(c3ccc([N+](=O)[O-])cc3)OC2=O)cc1 | i
SMILES | ST2 IL33 inh
CN(C)CCN(C)[C@H]1[C@@H]2OC[C@@H](O2)[C@@H](NCc2ccc(OC(F)(F)F)cc2)[C@@H]1O | i
O=S(=O)(c1ccc(F)cc1)N1CCSC1c1ccccc1 (stereo not drawn) | i
Cc1ccc2nc(Cl)c(CC3CC(c4ccccc4)=NN3C(=O)CCC(=O)O)cc2c1 (stereo not drawn) | i
COc1cc([N+](=O)[O-])cc(C=Nc2ccc3oc(-c4cccc(C)c4)nc3c2)c1O | i
CCOc1cc(/C=C2/SC(=O)NC2=O)ccc1OCc1ccccc1 | i
O=C(COc1ccc([N+](=O)[O-])cc1)NCCc1ccccc1 | i
Cc1cccc(NC(=O)CN2C(=O)C(=O)c3ccccc32)c1 | i
Cc1ccccc1C(=O)Nc1cccc([N+](=O)[O-])c1 | i
c1ccc(CCN2CCCC(Cn3cnnc3)C2)cc1 (stereo not drawn) | i
CN1CCN(S(=O)(=O)c2ccc([N+](=O)[O-])cc2)CC1 | i
CCCCOc1ccc(/C=c2\sc3ncnn3c2=O)cc1OC | i
COc1ccc2cc3cc(C(=O)N4CCN(C)CC4)sc3nc2c1 | i
COc1ccc(OC)c(N/C=C(\C#N)c2nc(-c3cc4ccccc4oc3=O)cs2)c1 | 37.0%*
CC(=O)c1cc(CC(=O)NC2CCCN(CCc3ccccc3)C2)cs1 (stereo not drawn) | i
O=C(NCc1ccccc1)N1CC[C@H](c2nc3cc(Cl)ccc3o2)C1 | i
COc1ccccc1NC1=CC(=NS(=O)(=O)c2ccc(C)cc2C)c2ccccc2C1=O | 95.0%*
Fc1ccc(CN2CCN(c3ccccn3)CC2)cc1Br | 33.0%*
COc1ccc(-c2csc(/C(C#N)=C/c3ccc(Br)o3)n2)cc1 | 42.0%*
COc1cccc(CCNC(=O)C2CC23CCN(C(=O)/C=C/c2cccs2)CC3)c1 (stereo not drawn) | i
COc1cc(Nc2nc(-c3nnc(-c4ccc(C)cc4)o3)nc3ccccc23)cc(OC)c1OC | i
Cc1ccc2cc3cc(C(=O)NC(C)C)sc3nc2c1 | i
Cc1ccc2nc(CCc3cccc(NC(=O)C4CCCN(S(=O)(=O)N5CCCC5)C4)c3)[nH]c2c1 (stereo not drawn) | i
Cc1ccc(-c2noc([C@@H]3C[C@H](NS(=O)(=O)c4ccc(C)cc4)CN3C)n2)cc1 | i
COc1ccc(-c2csc(/C(C#N)=C/c3ccccc3Cl)n2)cc1 | 42.0%*
CN(C)c1ccc(/C=C2\c3cc([N+](=O)[O-])ccc3-c3c2cc([N+](=O)[O-])cc3[N+](=O)[O-])cc1 | i
O=C1OC(c2ccc(-c3ccccc3)cc2)=N/C1=C\c1ccccc1 | i
COc1cccc(C2C(C#N)=C(N)Oc3c2c(=O)n(C)c(=O)n3C)c1 (stereo not drawn) | i
CSc1nnc(CC2CCN(C(=O)CN(C)Cc3cccnc3)CC2)n1C | i
COc1cc(C=Nc2ccc(S(=O)(=O)Nc3ccccn3)cc2)cc(OC)c1OC | i

Screening results from PubChem.
